# Assay outcomes as filed in PubChem.
# DAX1 inh-1: inhibits human nuclear receptor DAX1; P51843; inhibition, % at 6.75 µM; 0.99% of 340,000 active; HEK293 Gal4-DAX1 luciferase reporter, luminescence;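 active means inhibition above the mean over all tested compounds plus 3 SD, cut at about 4.2% in these data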;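 further: 0% = DAX1-transfected cells with DMSO and 100% = empty-vector control cells with DMSO; inhibition shows as a rise in luminescence from relieved DAX1 repression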
# Target sequence (P51843 207-470 limits assumed): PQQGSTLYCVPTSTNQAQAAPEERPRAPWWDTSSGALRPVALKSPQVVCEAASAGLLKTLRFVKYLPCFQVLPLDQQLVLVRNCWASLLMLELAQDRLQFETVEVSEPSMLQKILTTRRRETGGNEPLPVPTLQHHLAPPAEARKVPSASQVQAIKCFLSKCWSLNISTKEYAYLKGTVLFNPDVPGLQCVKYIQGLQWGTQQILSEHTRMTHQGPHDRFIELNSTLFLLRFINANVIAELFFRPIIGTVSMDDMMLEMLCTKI
# hcDAF-12 act: activators of H. contortus DAF-12 nuclear receptor | HEK293 hcDAF-12 lit1-tk-luc reporter, luminescence; 0% DMSO, 100% Δ7-dafachronic acid | activation, % at 6.8 µM | 1.4% of 370,000 active;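 active means activation above the mean of all tested compounds plus 3 SD, cut at about 5.5% in these data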;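 further: 100% = response to 3 µM Δ7-dafachronic acid high control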
# hgDAF12 agonist: activates the H. glycines DAF-12 receptor ligand-binding domain. HEK293 GAL4-hgDAF12 UAS-luciferase reporter, agonist luminescence; normalized to butyrate control. activation, % at 6.8 µM. 1.8% of 370,000 active. AID 687014;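 active means activation above a cutoff set at the mean of all screened compounds plus 3 SD, cut at about 10% in these data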;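 further: 0% = DMSO wells and 100% = sodium butyrate wells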
# DAX1 inh-2: blocks DAX1 repression of SF-1 activated StAR promoter | HEK293T StAR-luciferase reporter, SF-1/DAX-1 repression relief | inhibition, % at 6.8 µM | 1.1% of 370,000 active | AID 652010;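 active means inhibition above the mean over all tested compounds plus 3 SD, cut at about 3.6% in these data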;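 further: 0% = DAX-1 cells with DMSO and 100% = cells lacking DAX-1 with DMSO; higher inhibition means more luminescence from relief of DAX-1 repression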
# ssDAF12 agonist: activators of S. stercoralis DAF-12 nuclear receptor; HEK293 ssDAF-12/GRIP1 lit1-tk-luc reporter, luminescence; % of 3 µM dafachronic acid response; activation, % at 6.8 µM; 1% of 370,000 active; AID 652126;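 active means activation above the mean over all tested compounds plus 3 SD, cut at about 0.9% in these data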;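 further: 0% = DMSO-only wells and 100% = 3 µM delta7-dafachronic acid wells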
# DAX1 conf: confirmation of human DAX1 (NR0B1) inhibitors. 87% of 2,400 active. inhibition, % at 6.8 µM. HEK293T StAR-promoter luciferase reporter, SF-1/DAX-1 repression. shares compounds with DAX1 inh-2;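 active means inhibition above the average of every tested compound plus 3 SD, cut at about 3.8% in these data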;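 further: 0% = DAX-1 cells with DMSO and 100% = no DAX-1 control cells with DMSO; active compounds raise luminescence by relieving repression of the StAR reporter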
# Target sequence (P51843 whole entry, looked up): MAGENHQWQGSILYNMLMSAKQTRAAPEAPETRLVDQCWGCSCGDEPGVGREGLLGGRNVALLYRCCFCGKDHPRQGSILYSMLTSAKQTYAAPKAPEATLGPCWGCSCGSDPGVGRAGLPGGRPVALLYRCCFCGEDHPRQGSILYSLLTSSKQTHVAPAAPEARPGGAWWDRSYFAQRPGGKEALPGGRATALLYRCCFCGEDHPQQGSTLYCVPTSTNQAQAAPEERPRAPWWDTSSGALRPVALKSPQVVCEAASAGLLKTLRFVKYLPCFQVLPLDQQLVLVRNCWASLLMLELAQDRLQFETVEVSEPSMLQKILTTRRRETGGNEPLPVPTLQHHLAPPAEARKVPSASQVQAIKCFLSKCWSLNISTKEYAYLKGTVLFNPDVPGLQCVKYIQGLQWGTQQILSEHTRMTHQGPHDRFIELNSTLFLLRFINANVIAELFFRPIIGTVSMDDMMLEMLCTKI
# SF1 mutant ctr: nonselective inhibitor or artifact in SF-1 mutant DAX1 counter-screen; shares compounds with DAX1 inh-2; HEK293 StAR-luciferase, SF-1 AF2 mutant, luminescence; inhibition, % at 6.8 µM; 78% of 2,400 active; AID 652136;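 active means inhibition above the mean of all tested compounds plus 3 SD, cut at about 3% in these data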;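 further: 0% = DAX-1 transfected cells with DMSO and 100% = cells without DAX-1 with DMSO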
# LXRb hcDAF ctr: LXR-beta agonism as hcDAF-12 counter-screen. 3,400 tested, under 10 active. activation, % at 6.8 µM. AID 743027. shares compounds with hcDAF-12 act. HEK293 Gal4-LXR tk-luc reporter, luminescence, 24 h; normalized: DMSO 0%, positive control 100%;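 active means mean percent activation of the reporter above a cutoff set as the average over tested compounds plus their standard deviation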
# hcDAF12 conf: confirmation of H. contortus DAF-12 agonists | 61% of 3,400 active | AID 743032 | shares compounds with hcDAF-12 act | HEK293 hcDAF-12 lit1-tk-luc reporter, luminescence; % of Δ7-dafachronic acid response | activation, % at 6.8 µM;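 active means mean activation across triplicate tests above the threshold derived from the earlier primary screen, cut at about 5.5% in these data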;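 further: 0% = DMSO only wells and 100% = 3 µM Δ7-dafachronic acid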
# hgDAF12 ag: hgDAF-12 agonism, confirmation assay; shares compounds with hgDAF12 agonist; HEK293 GAL4-hgDAF12 luciferase reporter, agonist mode; percent of butyrate response; activation, % at 6.8 µM; 80% of 3,300 active;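 active means mean activation over triplicate wells above the hit cutoff derived from the earlier primary screen, cut at about 11% in these data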;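 further: 0% = DMSO low control and 100% = 2 mM sodium butyrate high control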
# LXRb DAF12 ctr: LXR-beta agonism as DAF-12 counter-screen; shares compounds with hgDAF12 agonist; HEK293 Gal4-LXR luciferase reporter, 24 h; activation, % at 6.8 µM; 3,300 tested, under 10 active;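 active means mean activation of the triplicate above a set limit carried over from the primary screen, none filed active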
# The depositor's hits bear a star; . = no result given; + = active, no number. Compounds with a hit are over-represented: about 4.1% of the library has one in this group of screens.
SMILES,DAX1 inh-1,hcDAF-12 act,hgDAF12 agonist,DAX1 inh-2,ssDAF12 agonist,DAX1 conf,SF1 mutant ctr,LXRb hcDAF ctr,hcDAF12 conf,hgDAF12 ag,LXRb DAF12 ctr
CC(=O)c1sc(NC(=O)c2ccc(C(C)(C)C)cc2)nc1C,1.2,6.2*,13.3*,7.6*,0.6,14.3*,9.6*,.,.,18.6*,1.0
CCNC(=O)C1CCCN(Cc2cc(-c3ccccc3)on2)CC1 (configuration not stated),.,2.7,6.9,0.0,-0.6,.,.,.,.,.,.
CC1CCN(C(=O)c2ccc(-c3ccccc3Cl)o2)CC1,2.5,4.2,16.1*,16.8*,0.5,13.8*,8.6*,.,.,13.1*,0.7
O=C1C=C(C#Cc2ccc(Oc3ccccc3)cc2)C[C@@H](c2ccc(F)cc2)C1,0.0,-2.0,0.3,-0.4,-1.1,.,.,.,.,.,.
COc1ccc(C(=O)O/N=C(\N)c2ccccn2)cc1,-3.0,-1.7,-5.6,-0.3,-1.5,.,.,.,.,.,.
C=CCn1c(NCc2ccccc2O)nc2ccccc21,0.3,-0.7,0.7,0.0,-0.8,.,.,.,.,.,.
CCc1nccn1CC(=O)c1ccc(O)c(O)c1,.,0.2,-3.0,.,-1.3,.,.,.,.,.,.
CCOc1ncccc1C(=O)NCCN1C(=O)S/C(=C/c2cccs2)C1=O,-1.3,0.5,0.3,0.6,-0.9,.,.,.,.,.,.
C[C@H]1CCCN1c1ccc2c(c1)OCCCN(C1CC1)S2(=O)=O,.,-1.3,0.1,-1.2,-1.3,.,.,.,.,.,.
O=C(C=NNc1ccccc1)c1ccccc1,4.5*,11.9*,28.7*,7.3*,1.8*,17.0*,9.1*,2.0,11.9*,24.0*,1.1
COc1ccc(-c2nnc(SCC(=O)/C(C#N)=C(\C)N)o2)cc1,-1.5,6.7*,16.2*,4.7*,0.7,13.4*,4.5*,1.2,6.9*,18.0*,1.5
CCn1c(SCC(=O)Nc2nc(-c3ccc(C)cc3)cs2)nnc1-c1ccccc1,-0.2,0.7,0.6,0.6,-1.7,.,.,.,.,.,.
CCc1nnc(NC(=O)c2ccc3ncsc3c2)s1,3.2,-0.1,5.3,0.7,-0.8,.,.,.,.,.,.
O=[N+]([O-])c1cccc(COc2ccc(CN3CCCC3)cc2)c1,1.6,2.8,24.1*,4.5*,-0.2,11.0*,6.8*,.,.,15.2*,0.6
C/C(=N\NC(=O)c1ccccc1F)c1cccc(NC(=O)c2ccc(C)cc2)c1,0.2,0.7,13.5*,5.0*,-0.6,0.2,1.2,.,.,6.6,0.3
COc1cccc2sc(N(C)c3ccccc3)nc12,1.9,6.5*,13.3*,4.6*,0.7,10.7*,6.4*,.,.,15.0*,1.0
CCCCn1c(O)c2n(c1=O)Cc1ccccc1N=C2c1ccccc1,.,4.1,-0.7,-1.4,-0.8,.,.,.,.,.,.
NS(=O)(=O)c1ccc(CCNC(=O)C2CCN(S(=O)(=O)c3ccc(Br)s3)CC2)cc1,0.1,-0.6,-1.0,0.8,-1.2,.,.,.,.,.,.
COc1ccccc1C(=O)NNC(=O)c1cccc(Br)c1,2.2,4.7,9.3,1.4,0.2,.,.,.,.,.,.
CC1CCN(C(=O)c2cc(-c3ccccc3O)on2)CC1,3.5,6.2*,23.6*,10.2*,1.1*,12.4*,9.4*,.,.,16.6*,0.8
O=C(NC1CCCCC1)c1ccc(-c2ccccc2[N+](=O)[O-])o1,2.8,7.9*,15.2*,9.3*,1.1*,8.9*,5.5*,1.1,7.3*,14.4*,0.5
Cc1cccc(-c2nc3cc(NC(=O)C4CCCO4)ccc3o2)c1 (configuration not stated),-2.9,8.7*,14.4*,6.8*,0.9*,14.7*,5.4*,1.7,7.8*,12.3*,1.0
CC(=O)Oc1ccc(C(=O)NCCc2ccccc2)cc1,0.6,3.7,15.5*,7.2*,0.6,12.4*,5.3*,.,.,14.4*,0.6
CC(=NNC(=O)c1cccs1)c1ccc2c(c1)OCCO2,3.7,5.1,16.9*,7.2*,0.9,7.8*,2.9*,.,.,12.7*,0.8
O=C(CCCCCCC(=O)Nc1ccccc1)NO,12.7*,11.9*,40.6*,32.6*,2.0*,+,-5.5,0.5,7.0*,41.2*,0.5
SMILES,DAX1 inh-1,hcDAF-12 act,hgDAF12 agonist,DAX1 inh-2,ssDAF12 agonist,DAX1 conf,SF1 mutant ctr,LXRb hcDAF ctr,hcDAF12 conf,hgDAF12 ag,LXRb DAF12 ctr
COCCN1C(=O)[C@H]2C[C@@]13O[C@H](c1ccccn1)N=C3CC1c3ccccc3C[C@@]12C (some centres not stated),.,-1.2,3.5,-1.0,-0.3,.,.,.,.,.,.
C/C(=N/NC(=O)c1cccs1)c1cccc(N)c1,6.0*,7.0*,16.2*,5.8*,-0.5,5.5*,2.4,0.6,4.4,9.9,0.2
COc1cccc(NC(=O)c2ccc3c(c2)CCCC3)c1,0.5,7.9*,17.4*,17.9*,1.2*,13.4*,8.2*,1.5,5.4,17.9*,1.1
COc1ccc(-c2cn3nc(SCC(=O)NCC4CCCO4)ccc3n2)cc1 (configuration not stated),0.5,5.0,14.5*,12.6*,0.2,8.5*,4.0*,.,.,14.5*,0.5
COc1ccc(Cl)c(-c2cc(C(=O)Nc3ccccc3)[nH]n2)c1,.,6.5*,17.9*,7.0*,-0.1,6.7*,5.2*,.,.,18.6*,0.8
Cc1ccc(-c2nc3cc(NC(=O)C(C)C)ccc3o2)cc1,-1.0,7.9*,13.3*,5.1*,1.3*,14.4*,4.4*,1.5,4.7,14.7*,1.3
O=C(c1cc(-c2ccccc2)on1)N1CCCC1,0.0,4.1,13.6*,6.1*,1.3*,10.9*,4.5*,.,.,15.1*,0.7
CNS(=O)(=O)c1ccc(NC(=O)c2ccoc2C)cc1,1.1,0.8,2.1,-0.2,-1.1,.,.,.,.,.,.
O=C(COc1ccc2ccccc2c1Br)N1CCCCC1,2.6,.,.,.,.,.,.,.,.,.,.
CCOc1ccccc1N1CCN(C(=O)C2CSC3(C)CCC(=O)N23)CC1 (configuration not stated),0.1,-0.1,-0.3,1.5,-0.8,.,.,.,.,.,.
O=C(Nc1ccc2c(c1)OCCO2)c1cccs1,-0.3,8.3*,18.9*,4.7*,0.6,14.5*,7.6*,1.4,4.0,13.4*,0.6
